Data reported in PubChem BioAssay (NCI).
Values joined by “and” are separate entries in the source; they are usually repeats but may differ in a detail not shown here. Identical values can stand only once. This is part of a sample that, as a whole, favours compounds with a hit. Of some 79,000 tested, about 15% had one in any assay. Active and inactive are the calls of the source. No stated cut-off is given here; in the data, active means growth inhibition above about 70%; inactive means the rest.

What was measured:
[1] = NCI Yeast Anticancer Drug Screen. Data for the rad50 strain (AID 155);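 further: 0% = growth of vehicle-only cultures of the same strain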; details: S. cerevisiae rad50 strain growth inhibition, active compounds read high
Outline: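 Compounds were tested on a yeast strain with an engineered DNA damage repair alteration; the reported value is growth inhibition normalised to vehicle treatment.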

[2] = NCI Yeast Anticancer Drug Screen. Data for the mec2-1 strain (AID 157); details: S. cerevisiae mec2-1 strain, active compounds read high
Outline: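 Compounds were applied to mec2-1 yeast cells. Their growth was then compared with that of vehicle-treated cultures to give growth inhibition.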

[3] = NCI Yeast Anticancer Drug Screen. Data for the sgs1 mgt1 strain (AID 161);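 further: 0% = growth of cultures given vehicle only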; details: S. cerevisiae sgs1 mgt1 strain, active compounds read high
Outline: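 Compounds are added to genetically altered yeast, and growth is compared with cultures given vehicle alone to give percent inhibition.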

[4] = NCI Yeast Anticancer Drug Screen. Data for the cln2 rad14 strain (AID 165);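 further: 0% = growth equal to vehicle treated cultures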; details: S. cerevisiae cln2 rad14 strain, active compounds read high
Outline: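 Strain: cln2 rad14 yeast, altered in cell cycle control and DNA damage repair. Read-out: growth inhibition vs vehicle.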

[5] = NCI Yeast Anticancer Drug Screen. Data for the bub3 strain (AID 167); details: S. cerevisiae bub3 mutant strain, active compounds read high
Outline: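 Growth of a checkpoint-deficient yeast mutant is measured after compound exposure. Values represent inhibition relative to vehicle.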

[6] = NCI Yeast Anticancer Drug Screen. Data for the mlh1 rad18 strain (AID 175); details: S. cerevisiae mlh1 rad18 strain growth inhibition, active compounds read high
Outline: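 A repair-deficient yeast strain is exposed to test compound, and growth is scored relative to vehicle-treated controls.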

[7] = NCI Yeast Anticancer Drug Screen. Data for the wt1 strain (AID 149);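 further: 0% = growth of vehicle-treated wt1 cultures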; details: S. cerevisiae wt1 strain (SPY 50644) growth inhibition, active compounds read high
Outline: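 Readout: yeast growth inhibition, normalised to vehicle controls, in the wt1 strain exposed to test compounds.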

[8] = NCI Yeast Anticancer Drug Screen. Data for the rad50EPP+ strain (AID 151);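 further: 0% = growth of vehicle-treated control cultures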; details: S. cerevisiae rad50 mutant strain, active compounds read high
Outline: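 Measured: growth inhibition of rad50EPP+ yeast. Reference: vehicle-treated controls. Screen uses strains with defined genetic alterations in DNA damage repair or cell cycle control.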

[9] = NCI Yeast Anticancer Drug Screen. Data for the CLN2oe strain (AID 163);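 further: 0% = growth of vehicle-only control cultures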; details: S. cerevisiae CLN2oe strain, active compounds read high
Outline: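 Cells of an engineered yeast line with disturbed cell-cycle regulation are treated with compound. Inhibition of growth is then calculated relative to the vehicle-treated reference.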

[10] = NCI Yeast Anticancer Drug Screen. Data for the wt2 strain (AID 169);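 further: 0% = growth of vehicle-treated yeast cultures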; details: S. cerevisiae wt2 strain growth inhibition, active compounds read high
Outline: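 Growth of compound-treated yeast is measured and expressed as inhibition relative to vehicle-only controls.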

[11] = NCI Yeast Anticancer Drug Screen. Data for the sgs1 strain (AID 173);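 further: 0% = growth of vehicle-only control cultures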; details: S. cerevisiae sgs1 mutant, active compounds read high
Outline: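 Strain with an altered DNA repair or cell cycle pathway exposed to compound. Growth then measured. Value = inhibition versus vehicle control.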

[12] = at 5.0 µM (retest, dose inferred, filed as 0.5)
[13] = at 50.0 µM (retest, dose inferred, filed as 5.0)

Measured: growth inhibition

COc1nc(N)c(N=CC(OC(C)=O)C(OC(C)=O)C(COC(C)=O)OC(C)=O)c(=O)n1C (configuration not stated)
inactive: [1]; [12] -3% and -10% and 6% | [1]; [13] -9% and -4% and -19% | [2]; [12] 24% and -10% and 7% | [2]; [13] 3% and 1% and 5% | [3]; [12] 8% and 6% and 29% | [3]; [13] 13% and -2% and -3% | [4]; [12] -6% and 1% and 6% | [4]; [13] -13% and 6% and 19% | [5]; [12] 10% and 11% and 13% | [5]; [13] -7% and -8% and -4% | [6]; [12] -3% and -20% and -25% | [6]; [13] 0% and -18% and -21%

CCCC(=O)OC(OC(=O)CCC)c1ccc([N+](=O)[O-])o1
inactive: [7]; at 1.2 µM -3% | [7]; at 3.7 µM -2% | [7]; at 11.0 µM -1% | [7]; at 33.0 µM 2% | [7]; at 100.0 µM 11% | [8]; at 1.2 µM 2% | [8]; at 3.7 µM 15% | [8]; at 11.0 µM 46% | [1]; at 1.2 µM -2% | [1]; at 3.7 µM -1% | [1]; [12] 22% | [1]; at 11.0 µM 10% | [1]; at 33.0 µM 47% | [1]; [13] 34% | [1]; at 50.0 µM 63.9% | [2]; at 1.2 µM -4% | [2]; at 3.7 µM -1% | [2]; [12] 17% | [2]; at 11.0 µM 2% | [2]; at 33.0 µM 5% | [2]; [13] 8% | [2]; at 50.0 µM -1.45% | [2]; at 100.0 µM 20% | [3]; [12] 14% | [3]; [13] 55% | [3]; at 50.0 µM 53.4% | [9]; at 1.2 µM -1% | [9]; at 3.7 µM -8% | [9]; at 11.0 µM -10% | [9]; at 33.0 µM -5% | [9]; at 100.0 µM 8% | [4]; [12] 1% | [4]; [13] 8% | [4]; at 50.0 µM 12.1% | [5]; at 1.2 µM -4% | [5]; at 3.7 µM -5% | [5]; [12] 2% | [5]; at 11.0 µM -4% | [5]; at 33.0 µM -3% | [5]; [13] 7% | [5]; at 50.0 µM 14.4% | [5]; at 100.0 µM 3% | [10]; at 1.2 µM -3% | [10]; at 3.7 µM -3% | [10]; at 11.0 µM -3% | [10]; at 33.0 µM 1% | [10]; at 100.0 µM 11% | [11]; at 1.2 µM -1% | [11]; at 3.7 µM 1% | [11]; at 11.0 µM 7% | [11]; at 33.0 µM 21% | [11]; at 100.0 µM 61%
active: [8]; at 33.0 µM 83% | [8]; at 100.0 µM 93% | [1]; at 100.0 µM 83%
